In PubChem BioAssay (NCATS):
Results filed as inconclusive are left out. Unmarked numbers belong to inactive results. Activity calls are given as the source filed them. Unless noted, the call rests on the fitted dose curve.

How the values were obtained:
[1] = Cell Viability - BJ (AID 421); details: BJ fibroblast viability, qHTS;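 further: cells exposed to compound for 40 hours at 37 °C before readout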
Outline: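 Normal human BJ foreskin fibroblasts, 1500/well in complete medium, treated 40 hr at 37 °C. Cellular ATP by CellTiter-Glo luminescence; normalized to DMSO and 100 uM tamoxifen, AC50 from Hill fit.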

[2] = Cell Viability - Jurkat (AID 426;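 active means dose-dependent loss of cell ATP signal giving a full or clear fitted curve, ranked by lower potency value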); details: qHTS
Outline: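 Luminescent ATP read-out (CellTiter-Glo, 20 min at room temperature) after 40 hr compound exposure at 37 °C of Jurkat E6-1 cells, 5000/well. Decreased ATP taken as cytotoxicity; AC50 from standard Hill equation.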

[3] = Cell Viability - Hek293 (AID 427;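 active means compounds whose dose-response curve shows a full or clear partial loss of cell viability, called from curve shape rather than a numeric limit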;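 further: cells exposed to compound for 40 hours at 37 °C before reading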); details: qHTS
Outline: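 HEK293 cells in complete medium were exposed to compound for 40 hr at 37 °C, then cellular ATP was read by CellTiter-Glo luminescence. Data were normalized to DMSO (basal) and 100 uM tamoxifen (100% inhibition), and AC50 came from Hill fits.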

[4] = Cell Viability - HepG2 (AID 433); details: qHTS;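 further: potency for ATP loss meaning cytotoxicity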
Outline: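 In this qHTS format, a 40 h, 37 °C compound incubation of HepG2 cells in complete medium precedes a 20 min CellTiter-Glo step at room temperature. Tamoxifen and doxorubicin serve as positive controls; Hill-equation fits yield AC50.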

[5] = Cell Viability - MRC5 (AID 434); details: MRC5 lung fibroblast viability, qHTS;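 further: potency reflects cytotoxicity seen as loss of intracellular ATP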
Outline: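 ATP luminescence read-out (CellTiter-Glo, 20 min RT) after 40 hr, 37 °C compound exposure of 1500 MRC5 cells/well. Data normalized to DMSO (basal) and 100 uM tamoxifen (100% inhibition); AC50 from standard Hill equation.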

[6] = Cell Viability - SK-N-SH (AID 435); details: SK-N-SH neuroblastoma cell viability qHTS;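 further: compound exposure lasted 40 h at 37 °C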
Outline: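 Human neuroblastoma line, 40 h exposure at 37 °C, ATP quantified via luciferase luminescence; DMSO and 100 uM tamoxifen define 0 and 100% inhibition for AC50 fitting.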
Potency means the concentration at half of the fitted maximal effect.

`OC[C@H]1O[C@@H]2O[C@H]3[C@H](O)[C@@H](O)[C@@H](O[C@H]4[C@H](O)[C@@H](O)[C@@H](O[C@H]5[C@H](O)[C@@H](O)[C@@H](O[C@H]6[C@H](O)[C@@H](O)[C@@H](O[C@H]7[C@H](O)[C@@H](O)[C@@H](O[C@H]1[C@H](O)[C@H]2O)O[C@@H]7CO)O[C@@H]6CO)O[C@@H]5CO)O[C@@H]4CO)O[C@@H]3CO` showed a Potency [1] of over 92 µM, a Potency [2] of over 92 µM and a Potency [3] of over 92 µM. It also gave a Potency [4] of over 92 µM, a Potency [5] of over 92 µM and a Potency [6] of over 92 µM.

For `OCl`, the Potency [1] was over 92 µM, the Potency [2] was over 92 µM and the Potency [3] was over 92 µM. For the same compound, the Potency [4] was over 92 µM, the Potency [5] was over 92 µM and the Potency [6] was over 92 µM.

With `C[C@H]1O[C@@H](O[C@H]2[C@@H](O)C[C@H](O[C@H]3[C@@H](O)C[C@H](O[C@H]4CC[C@@]5(C)[C@H](CC[C@@H]6[C@@H]5C[C@@H](O)[C@]5(C)[C@@H](C7=CC(=O)OC7)CC[C@]65O)C4)O[C@@H]3C)O[C@@H]2C)C[C@H](O)[C@@H]1O` the Potency [1] was 0.00125 µM (active), the Potency [2] was 0.00438 µM (active) and the Potency [3] was 0.0128 µM (active). For the same compound, the Potency [4] was 0.0159 µM (active), the Potency [5] was over 92 µM and the Potency [6] was 0.0073 µM (active).

Compound `CO/N=C(/C(=O)N[C@@H]1C(=O)N2C(C(=O)O)=C(COC(N)=O)CS[C@H]12)c1ccco1` has a Potency [1] of over 92 µM, a Potency [2] of over 92 µM and a Potency [3] of over 92 µM. It also gave a Potency [4] of over 92 µM, a Potency [5] of over 92 µM and a Potency [6] of over 92 µM.

In the case of `O=c1n(CC2CO2)c(=O)n(CC2CO2)c(=O)n1CC1CO1` (centres undefined), the Potency [1] is reported as 30.6 µM (active), the Potency [2] is reported as 14.7 µM (active) and the Potency [5] is reported as 51.4 µM (active).

`O.O.O.O.O.O.O.O=S(=O)([O-])[O-].[Co+2]` showed a Potency [1] of over 92 µM, a Potency [3] of over 92 µM and a Potency [4] of over 92 µM. For the same compound, the Potency [5] was over 92 µM and the Potency [6] was over 92 µM.

Compound `CC1=CCC2CC1C2(C)C` (centres undefined) has a Potency [1] of over 92 µM, a Potency [2] of over 92 µM and a Potency [3] of over 92 µM. It also gave a Potency [4] of over 92 µM, a Potency [5] of over 92 µM and a Potency [6] of over 92 µM.

Work on `CCCCO` yielded a Potency [1] of over 92 µM, a Potency [2] of over 92 µM and a Potency [3] of over 92 µM. The Potency [4] was over 92 µM, the Potency [5] was over 92 µM and the Potency [6] was over 92 µM.

`Oc1cccc(O)c1O` gave a Potency [4] of over 92 µM and a Potency [5] of over 92 µM.

`C[C@H](CCC(=O)O)[C@H]1CC[C@H]2[C@@H]3CC[C@@H]4C[C@H](O)CC[C@]4(C)[C@H]3C[C@H](O)[C@]12C` showed a Potency [1] of over 92 µM, a Potency [2] of over 92 µM and a Potency [3] of over 92 µM. For the same compound, the Potency [4] was over 92 µM, the Potency [5] was over 92 µM and the Potency [6] was over 92 µM.

`CC(C)O` showed a Potency [1] of over 92 µM, a Potency [2] of over 92 µM and a Potency [3] of over 92 µM. For the same compound, the Potency [4] was over 92 µM, the Potency [5] was over 92 µM and the Potency [6] was over 92 µM.

`O=P(O)(O)O` gave a Potency [1] of over 92 µM, a Potency [2] of over 92 µM and a Potency [3] of over 92 µM. It also gave a Potency [4] of over 92 µM, a Potency [5] of over 92 µM and a Potency [6] of over 92 µM.

`C[C@H](CCC(=O)O)[C@H]1CC[C@H]2[C@@H]3[C@H](O)C[C@@H]4C[C@H](O)CC[C@]4(C)[C@H]3C[C@H](O)[C@]12C` gave a Potency [1] of over 92 µM, a Potency [2] of over 92 µM and a Potency [3] of over 92 µM. For the same compound, the Potency [4] was over 92 µM, the Potency [5] was over 92 µM and the Potency [6] was over 92 µM.

`OCc1ccccc1` gave a Potency [1] of over 92 µM, a Potency [2] of over 92 µM and a Potency [3] of over 92 µM. For the same compound, the Potency [4] was over 92 µM, the Potency [5] was over 92 µM and the Potency [6] was over 92 µM.

Work on `Nc1nccs1` yielded a Potency [1] of over 92 µM, a Potency [2] of over 92 µM and a Potency [3] of over 92 µM. The Potency [4] was over 92 µM, the Potency [5] was over 92 µM and the Potency [6] was over 92 µM.

`OCC(O)CO` gave a Potency [1] of over 92 µM, a Potency [2] of over 92 µM and a Potency [3] of over 92 µM. It also gave a Potency [4] of over 92 µM, a Potency [5] of over 92 µM and a Potency [6] of over 92 µM.

With `Cc1ccc(S(=O)(=O)O)cc1C` the Potency [1] was over 92 µM, the Potency [2] was over 92 µM and the Potency [3] was over 92 µM. The Potency [4] was over 92 µM, the Potency [5] was over 92 µM and the Potency [6] was over 92 µM.

For `C=C1C(CCl)(CCl)C2(Cl)C(Cl)C(Cl)C1(Cl)C2(Cl)Cl` (centres undefined), the Potency [2] was 31 µM (active), the Potency [3] was 48.2 µM (active) and the Potency [4] was over 92 µM. The Potency [5] was over 92 µM and the Potency [6] was 50 µM (active).
